In article PMC5700166 one finds binding signal data, which are given here for eleven sequences.

Residue numbers refer to the chain shown, from its start.

What all share (test): protein-binding microarray (PBM); PBM: ~300 nM protein, 6 mM HEPES pH 7.8, 80 mM KCl, 0.5 mM EDTA, 0.5 mM EGTA, 6% glycerol, 35 ng/ul poly-dIdC, 1% milk, 1 h, room temperature; Ap Aiptasia and Nv Nematostella (sea anemones) / Co Capsaspora / Aq Amphimedon (sponge) / Dm Drosophila / Hu human; RHD is the Rel homology domain; high values mean tight binding
Conditions in all cases: dsDNA, one strand shown

Experiment [1] addresses T1, GST-Ap-NF-kB RHD (Exaiptasia pallida (Aiptasia), UniProt A0A913YAJ5 2-422).
T1 sequence: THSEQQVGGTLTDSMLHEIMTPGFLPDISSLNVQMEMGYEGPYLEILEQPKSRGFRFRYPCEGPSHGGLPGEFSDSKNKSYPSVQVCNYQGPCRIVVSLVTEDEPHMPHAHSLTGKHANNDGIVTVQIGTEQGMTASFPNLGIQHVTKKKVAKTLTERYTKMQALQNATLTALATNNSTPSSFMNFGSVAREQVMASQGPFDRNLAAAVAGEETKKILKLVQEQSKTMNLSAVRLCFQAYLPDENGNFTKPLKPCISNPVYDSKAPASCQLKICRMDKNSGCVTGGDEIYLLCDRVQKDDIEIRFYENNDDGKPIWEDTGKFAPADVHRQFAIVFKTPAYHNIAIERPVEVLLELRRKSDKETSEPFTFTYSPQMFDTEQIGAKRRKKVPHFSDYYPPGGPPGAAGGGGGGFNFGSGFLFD

Experiment [2] has as its target T2, GST-Nv-NF-kB (Cys allele) (Nematostella vectensis, UniProt E5G601 2-411).
T2 sequence: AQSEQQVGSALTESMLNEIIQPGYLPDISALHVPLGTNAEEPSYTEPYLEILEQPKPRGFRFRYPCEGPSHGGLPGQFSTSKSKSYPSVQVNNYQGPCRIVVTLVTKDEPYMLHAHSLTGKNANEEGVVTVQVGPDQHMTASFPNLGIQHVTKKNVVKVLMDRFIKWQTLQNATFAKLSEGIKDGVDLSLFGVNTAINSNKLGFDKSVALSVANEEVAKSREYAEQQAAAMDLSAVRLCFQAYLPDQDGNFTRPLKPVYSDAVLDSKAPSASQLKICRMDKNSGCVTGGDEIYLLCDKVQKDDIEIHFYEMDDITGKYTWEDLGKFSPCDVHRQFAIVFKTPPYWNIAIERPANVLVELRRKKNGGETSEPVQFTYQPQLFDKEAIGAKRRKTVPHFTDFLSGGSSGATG

The target of experiment [3] is T3, GST-Nv-NF-kB (Ser allele) (Nematostella vectensis, UniProt A7UNT2 2-411).
T3 sequence: T2 sequence with Q21R, C66S, S207N, E215Q, V217A, E225K, A268E, D399E

For experiment [4], the target named is T4, GST-Co-NF-kB (Capsaspora owczarzaki, UniProt F1ARL5 200-546).
T4 sequence: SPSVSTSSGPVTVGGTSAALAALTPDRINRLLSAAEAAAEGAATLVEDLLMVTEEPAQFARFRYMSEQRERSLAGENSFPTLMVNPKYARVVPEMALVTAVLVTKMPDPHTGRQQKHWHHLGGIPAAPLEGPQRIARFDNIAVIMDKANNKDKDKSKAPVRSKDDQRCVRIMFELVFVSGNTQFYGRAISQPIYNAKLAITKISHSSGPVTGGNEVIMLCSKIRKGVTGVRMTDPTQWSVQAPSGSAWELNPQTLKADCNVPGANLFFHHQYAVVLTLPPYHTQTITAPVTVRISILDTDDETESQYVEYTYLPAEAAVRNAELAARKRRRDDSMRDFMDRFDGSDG

Experiment [5] concerns the target T5, GST-Dm-Relish (Drosophila melanogaster, UniProt Q94527 99-473).
T5 sequence: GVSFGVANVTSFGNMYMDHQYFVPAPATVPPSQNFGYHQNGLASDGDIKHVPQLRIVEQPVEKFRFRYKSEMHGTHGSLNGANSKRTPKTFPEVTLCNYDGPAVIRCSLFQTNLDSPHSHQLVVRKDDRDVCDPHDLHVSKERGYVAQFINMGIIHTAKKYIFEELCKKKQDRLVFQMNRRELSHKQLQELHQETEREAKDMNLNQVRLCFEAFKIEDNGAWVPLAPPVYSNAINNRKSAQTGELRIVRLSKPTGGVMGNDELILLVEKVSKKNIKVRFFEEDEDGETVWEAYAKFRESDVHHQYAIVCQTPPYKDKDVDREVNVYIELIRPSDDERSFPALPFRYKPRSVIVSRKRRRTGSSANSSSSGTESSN

Experiment [6] concerns the target T6, GST-Aq-NF-kB (Amphimedon queenslandica, UniProt A9Y5G7 2-389).
T6 sequence: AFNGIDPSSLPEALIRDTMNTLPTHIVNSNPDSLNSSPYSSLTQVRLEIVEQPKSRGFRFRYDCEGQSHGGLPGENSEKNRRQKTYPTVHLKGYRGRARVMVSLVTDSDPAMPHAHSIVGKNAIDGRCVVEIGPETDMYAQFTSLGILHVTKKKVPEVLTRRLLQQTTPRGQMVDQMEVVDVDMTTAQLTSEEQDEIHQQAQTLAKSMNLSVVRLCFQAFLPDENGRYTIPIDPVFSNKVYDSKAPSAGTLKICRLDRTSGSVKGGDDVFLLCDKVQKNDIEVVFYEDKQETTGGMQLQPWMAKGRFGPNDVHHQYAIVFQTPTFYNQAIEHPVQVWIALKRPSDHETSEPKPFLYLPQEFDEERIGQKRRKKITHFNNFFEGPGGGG

In the case of “CCGATTAACATCACCATTTTCCCTGATGTTAATCGGGTCTTGATTCGCTTGACGCTGCTG”, the binding signal came to 3.46 z-score in experiment [1]; 4.65 z-score in experiment [2]; 7.17 z-score in experiment [3]; 3.65 z-score in experiment [4]; 1.32 z-score in experiment [5]; 3.42 z-score in experiment [6].

As to “CCGATTAACATCACATCTTCCCCTGATGTTAATCGGGTCTTGATTCGCTTGACGCTGCTG”, the binding signal in experiment [1] was found to be 4.99 z-score; in experiment [2] it was 6.11 z-score; in experiment [3] it was 7.12 z-score; in experiment [4], 6.39 z-score; in experiment [5], 2.45 z-score; in experiment [6] it was 4.78 z-score.

Turning to “CCGATTAACATCAGGGGAAAGCATGATGTTAATCGGGTCTTGATTCGCTTGACGCTGCTG”, the binding signal is 5.49 z-score in experiment [1]; 6.83 z-score in experiment [2]; 8.3 z-score in experiment [3]; 6.79 z-score in experiment [4]; 2.4 z-score in experiment [5]; 4.54 z-score in experiment [6].

For “CCGATTAACATCACAGATTTCCCTGATGTTAATCGGGTCTTGATTCGCTTGACGCTGCTG”, the binding signal in experiment [1] worked out at 3.88 z-score; in experiment [2], 5.4 z-score; in experiment [3], 7.17 z-score; in experiment [4] it was 4.93 z-score; in experiment [5], 2.66 z-score; in experiment [6] it was 4.24 z-score.

Take “CCGATTAACATCACCCCCACCCCTGATGTTAATCGGGTCTTGATTCGCTTGACGCTGCTG”: the binding signal in experiment [1] was found to be 3.49 z-score; in experiment [2] it was 2.96 z-score; in experiment [3], 1.75 z-score; in experiment [4], 4.43 z-score; in experiment [5] it was 3.84 z-score; in experiment [6], 3.33 z-score.

In the case of “CCGATTAACATCAGGGGAACCTATGATGTTAATCGGGTCTTGATTCGCTTGACGCTGCTG”, the binding signal in experiment [1] worked out at 6.11 z-score; in experiment [2], 6.27 z-score; in experiment [3] it was 7.41 z-score; in experiment [4], 5.66 z-score; in experiment [5] it was 4.09 z-score; in experiment [6] it was 4.46 z-score.

As for “CCGATTAACATCAGGCGTTTCCCTGATGTTAATCGGGTCTTGATTCGCTTGACGCTGCTG”, the binding signal in experiment [1] is 2.18 z-score; in experiment [2] it was 3.27 z-score; in experiment [3], 2.59 z-score; in experiment [4] it was 1.83 z-score; in experiment [5], 1.54 z-score; in experiment [6], 4.39 z-score.

With “CCGATTAACATCAGGGAAAAACCTGATGTTAATCGGGTCTTGATTCGCTTGACGCTGCTG”, the binding signal in experiment [1] came to 5.74 z-score; in experiment [2] it was 7.26 z-score; in experiment [3] it was 7.89 z-score; in experiment [4], 3.82 z-score; in experiment [5] it was 8.13 z-score; in experiment [6] it was 9.06 z-score.

As to “CCGATTAACATCAACGTTTCCCCTGATGTTAATCGGGTCTTGATTCGCTTGACGCTGCTG”, the binding signal was determined as 5.38 z-score in experiment [1]; 6.77 z-score in experiment [2]; 10.1 z-score in experiment [3]; 7.56 z-score in experiment [4]; 2.48 z-score in experiment [5]; 4.46 z-score in experiment [6].

As for “CCGATTAACATCAGGGAAGTACATGATGTTAATCGGGTCTTGATTCGCTTGACGCTGCTG”, the binding signal in experiment [1] is 1.18 z-score; in experiment [2] it was 1.34 z-score; in experiment [3], 1.35 z-score; in experiment [4], 1.54 z-score; in experiment [5], 9.23 z-score; in experiment [6], 2.86 z-score.

Take “CCGATTAACATCACGAAATTCCCTGATGTTAATCGGGTCTTGATTCGCTTGACGCTGCTG”: the binding signal in experiment [1] was 4.84 z-score; in experiment [2], 6.78 z-score; in experiment [3], 7.28 z-score; in experiment [4] it was 4.17 z-score; in experiment [5] it was 4.59 z-score; in experiment [6] it was 5.74 z-score.
